Algae TAG accum = algal TAG accumulation induction. calls only at 10 µM (by protocol). AID 1159537. 0.84% of 44,000 active. Chlamydomonas reinhardtii TAG, Nile Red fluorescence, 72 h; call rule not given here;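 further: hits raise Nile Red signal meaning more stored TAG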
Large screens that a line does not name were inactive. The sample as a whole holds a higher share of hits than the screen did.

Brc1ccc(CN2CCN(c3ccccn3)CC2)cc1	none
CCC(C)c1ccccc1OCCCN1CCOCC1 (stereo not given)	Algae TAG accum active
COc1ccc(CN2CCN(Cc3ccc4c(c3)OCO4)CC2)c(OC)c1	none
COc1cc([N+](=O)[O-])ccc1NS(=O)(=O)c1ccc(NC(C)=O)cc1	none
COc1ccccc1N1CCN(C2CCN(Cc3ccc(Br)cc3)CC2)CC1	none
CCc1ccc(OCCCC(=O)NC2CCCCC2)cc1	none
CC(C)COC(=O)Oc1cccc(Br)c1	none
N#Cc1c(-n2ncnc2-c2ccc(F)cc2)sc2c1CCCC2	none
CC(C)NC(=O)c1ccccc1NC(=O)c1ccccc1	none
Cc1ccc(C(C)CCN2CCN(C)CC2)o1 (stereo not given)	none
COc1ccc(C(=O)N2CCN(C3CCC(c4ccccc4)CC3)CC2)cc1OC (stereo not given)	none
Fc1ccccc1N1CCN(C2Cc3ccccc3C2)CC1	none
Cc1cccc(/C(N)=N\OC(=O)N2c3ccccc3Sc3ccccc32)c1	none
O=C(CN1CCCCCC1)Nc1cccc2c1OCO2	none
O=C(O)CCCCc1cc2c(s1)CCCC(=O)N2	none
OC(COc1ccc(Br)cc1)CN1CCCCCC1 (stereo not given)	Algae TAG accum active
O=C(O)Cc1c(C(=O)O)[nH]c2ccccc12	none
O=C(O)c1cccc(NC(=O)c2cc(S(=O)(=O)Nc3cccc([N+](=O)[O-])c3)ccc2Cl)c1	none
Cc1cccc(-c2noc(COc3ccc(Br)cc3)n2)c1	Algae TAG accum active
Cc1cc(N2CCCCC2)nc(N)n1	none
Cc1nc2ccccc2c(C(=O)O)c1O	none
CN(C)Cc1cc(Cl)ccc1O	none
CCN(CCN(C)C)Cc1cc2ccccc2o1	none
Cc1c(NC(=O)COc2ccc(Br)cc2)cccc1[N+](=O)[O-]	Algae TAG accum active
O=C(Nc1nn[nH]n1)C1c2ccccc2Sc2ccccc21	none
Cc1cccc(N2CCN(Cc3ccc(Br)s3)CC2)c1C	none
COc1ccc(S(=O)(=O)N(CC(=O)NC(C)C)c2cc(C)cc(C)c2)cc1OC	Algae TAG accum active
CC(C)Cc1ccc(C(C)C(=O)N2CCN(C)CC2)cc1 (stereo not given)	none
O=S(=O)(c1ccccc1)N1CCN(c2ccccn2)CC1	none
CC(=O)NC(C)C12CC3CC(CC(C3)C1)C2 (stereo not given)	none
O=C(Nc1ccccc1C(=O)NCCc1ccccc1)c1ccncc1	none
CCOc1ccc(C(=O)N2CCN(CC)CC2)cc1	none
CN1CCN(C2Cc3ccccc3C2)CC1	none
COc1cc2c(cc1OC)CN(Cc1cccc(F)c1)CC2	none
CN1CCCN(Cc2cccc(Oc3ccccc3)c2)CC1	Algae TAG accum active
O=C1C2CC=C(Cl)CC2C(=O)N1CCN1CCCC1 (stereo not given)	none
NC(=O)c1cc(-c2ccccc2)sc1N	none
COc1ccc2c(C)nc(Nc3nc(C)c4ccccc4c(=O)n3)nc2c1	none
CC(=O)Nc1ccc(S(=O)(=O)Nc2cc([N+](=O)[O-])ccc2C)cc1	Algae TAG accum active
COc1cccc(-c2nocc2C(N)=O)c1OC	none
O=C(Nc1ccc2c(c1)CCC2)c1c(F)cccc1F	none
O=C(Cn1cnc([N+](=O)[O-])n1)Nc1ccc(F)cc1F	none
Cc1cc(Br)ccc1OCCCCN1CCCC1	Algae TAG accum active
Cc1[nH]nc2c1C(c1cc3c(cc1Cl)OCO3)C(C#N)=C(N)O2 (stereo not given)	none
Fc1ccccc1CSC1=NCCN1	Algae TAG accum active
CN1CCN(Cc2ccc3c(c2)Cc2ccccc2-3)CC1	Algae TAG accum active
COc1ccc(NC(=O)CCC2CCCCC2)c(OC)c1	none
N#CC(=Cc1ccc(I)cc1)c1nc(-c2ccc3c(c2)OCO3)cs1	none
Cc1cc(Br)ccc1OCCCCN1CCN(C)CC1	Algae TAG accum active
c1cc2c(cc1CNC1CCCC1)OCO2	Algae TAG accum active
COc1ccc(NC(=O)C2CCN(S(=O)(=O)c3ccc(C)cc3)CC2)cc1	none
COc1cc(C(=O)Nc2ccc(S(=O)(=O)N3CCCCC3C)cc2)cc(OC)c1OC (stereo not given)	none
CCC(C(=O)NC1CCCCCCC1)c1ccccc1 (stereo not given)	none
Cc1ccc(OCCOCCn2cnc3ccccc3c2=O)c(Br)c1	none
Fc1cccc(F)c1CN1CCN(C/C=C/c2ccccc2)CC1	none
COc1ccccc1N1CCN(C2CCN(CC3CC4C=CC3C4)CC2)CC1 (stereo not given)	Algae TAG accum active
O=C(CSc1ccccc1)Nc1ccc(Br)cc1F	none
O=C(Nc1ccccc1F)[C@@H]1C2C=CC(C2)[C@@H]1C(=O)O (stereo not given in full)	none
Clc1cccc(CN2CCC(N3CCCCCC3)CC2)c1	none
O=C(Nc1ccc(F)cc1)c1cccc(Cl)c1Cl	none
Cc1cc(C)c(C)c(OCC(=O)Nc2ccc(C(N)=O)cc2)c1	none
COc1cc(CN2CCN(C/C=C/c3ccccc3)CC2)cc(OC)c1OC	none
N#CSCCCOc1ccc(I)cc1	none
C(=C\c1ccccc1)/CN1CCN(c2ncccn2)CC1	none
COc1ccccc1C1(CCN)CCOC(C)(C)C1 (stereo not given)	none
CC(=O)c1cccc(NC(=O)c2cccc([N+](=O)[O-])c2)c1	none
O=C(Nc1ccccc1C(=O)NCCCCO)c1ccc(Br)cc1	none
CCN1CCN(C2CCC(c3ccccc3)CC2)CC1 (stereo not given)	Algae TAG accum active
C=CCc1cccc(OC)c1OCCCN1CCN(C)CC1	none
CCN1CCN(CC(O)COCCC23CC4CC(CC(C4)C2)C3)CC1 (stereo not given)	Algae TAG accum active
CCN1CCN(C2CCCC(C)C2)CC1 (stereo not given)	none
COc1ccc(C(CC(=O)c2ccc(F)cc2)S(=O)(=O)c2ccccc2)cc1 (stereo not given)	none
CC1CCN(S(=O)(=O)c2ccc(NC(=O)c3cccc([N+](=O)[O-])c3)cc2)CC1	Algae TAG accum active
CN1CCN(CCCOc2ccc(Cl)c(Cl)c2)CC1	none
O=C(Nc1nn[nH]n1)C(Sc1ccccc1)c1ccccc1 (stereo not given)	none
CN(C)C(=O)CSc1nnc(-c2ccc(Cl)cc2Cl)n1N	none
C(=C\c1ccccc1)/CN1CCN(C2CCN(CCc3ccccc3)CC2)CC1	none
O=C(c1cccc(C#Cc2ccccc2)c1)N1CCN(c2ccccn2)CC1	none
CC(C)Cc1nnc(NS(=O)(=O)c2ccc(F)cc2)s1	none
O=C(Nc1ccc([N+](=O)[O-])cc1)c1ccccc1Cl	Algae TAG accum active
CC1=C(C#N)C(c2ccc(N(C)C)cc2)C2=C(CCCC2=O)N1 (stereo not given)	none
Brc1cccc(OCCN2CCOCC2)c1	none
OC1(C#CCN2CCOCC2)CCCCC1	none
CCC(C)c1ccccc1OCCN1CCCC1 (stereo not given)	none
O=C(CSc1ccccn1)Nc1ccc([N+](=O)[O-])cc1	none
CC1CCCN(C2CCN(S(=O)(=O)c3ccc(F)cc3)CC2)C1 (stereo not given)	Algae TAG accum active
Cc1ccc(C(C)C)cc1OCCOCCN1CCOCC1	Algae TAG accum active
COc1ccc(NC(=O)c2ccc(N(Cc3ccc(C)cc3)S(C)(=O)=O)cc2)cc1Cl	none
O=C(NCc1ccc(Cl)c(Cl)c1)c1ccc(Br)o1	none
O=C(COc1ccccc1)Nc1ccc(Nc2ccccc2)cc1	none
C=CCn1c(-c2nonc2NC(=O)c2ccccc2Cl)nc2ccccc21	none
O=C(Nc1ncccn1)c1ccc([N+](=O)[O-])cc1	none
Cc1ccc(S(=O)(=O)N2CCC(N3CCCCC3)CC2)cc1	none
CCN(CC)C(=O)C1CCCN(Cc2ccc(C)cc2)C1 (stereo not given)	none
CN1CCN(Cc2cccc(Oc3ccccc3)c2)CC1	Algae TAG accum active
COc1cc([N+](=O)[O-])ccc1NS(=O)(=O)c1c(C)cc(C)cc1C	none
OC(COc1ccc(Br)cc1)CN1CCOCC1 (stereo not given)	none
Cc1nc(N2C(=O)C(=O)C(=C(O)c3ccc(Cl)cc3)C2c2ccco2)sc1C (stereo not given)	none
COc1ccc(SCC(=O)Nc2ccccc2)c([N+](=O)[O-])c1	none
O=C(CCCc1ccccc1)NC1C2CC3CC(C2)CC1C3 (stereo not given)	none
CCC(C)c1ccc(NC(=O)c2ccc([N+](=O)[O-])cc2Cl)cc1 (stereo not given)	none

Screening results (PubChem BioAssay)
